Measured values from PubChem BioAssay (NCI).
The panel holds about 83,000 compounds, 20% with a hit somewhere; the sample as a whole holds those more often.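 Single-concentration screen, 48 h exposure, 96-well plates. Endpoint: percent growth. Below 10 = active.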 Active and inactive are the calls of the source.

What follows are compounds tested on MALME-3M melanoma (assay: NCI-60 one-dose screen, 48 h (100 = growth as untreated, 0 = no growth, -100 = all killed)). Conditions: 10 µM unless noted.

Q: For O=NN1CCCc2cccc(O)c21, which growth is on record?
A: 38.3% (inactive)

Q: How did the growth turn out when Fc1ccc2c(c1)c(-c1nc(-c3c[nH]c4ncccc34)cs1)cn2CCN1CCOCC1 was run?
A: 74.2% (inactive)

Q: With CC(=O)Nc1nc2c(s1)CC[C@@]1(C)C2=CC[C@H]2[C@@H]3CC[C@H](O)[C@@]3(C)CC[C@@H]21 as the compound, how does the growth read?
A: 56.9% (inactive)

Q: CN(C)CC(C(=O)Cc1ccccc1)c1ccccc1 (stereo unspecified) was tested. Which growth did it give?
A: 37.5% (inactive)

Q: With CCOC(=O)[C@@H](C)C[C@H](Cc1ccccc1)NC(=O)c1csc([C@@H](C[C@H](C(C)C)N(C)C(=O)[C@H](CCC(C)C)NC(=O)[C@H]2CCCCN2C)OC(C)=O)n1 as the compound, how does the growth read?
A: 33.1% (inactive)

Q: For CCCCCCCCCCCCCCCCCC1OC[C@H](COC(=O)O[C@@H](C(=O)O[C@H]2C[C@@]3(O)[C@@H](OC(=O)c4ccccc4)[C@@H]4[C@]5(OC(C)=O)CO[C@@H]5C[C@H](O)[C@@]4(C)C(=O)[C@H](OC(C)=O)C(=C2C)C3(C)C)[C@@H](NC(=O)c2ccccc2)c2ccccc2)O1 (stereo partly specified), which growth is on record?
A: 58.9% (inactive)

Q: Which growth does the source give for c1cnc2[nH]cc(-c3csc(-c4cn(CCCCN5CCCCC5)c5ccccc45)n3)c2c1 here?
A: 92.8% (inactive)

Q: How did the growth turn out when C=C1C[C@](OC)([C@H](O)C(=O)N[C@@H](OC)[C@@H]2C[C@@H](O)C(C)(C)[C@@H](C[C@@H](COC)OC)O2)O[C@H](C)[C@@H]1C was run?
A: -71.1% (active)

Q: With O=C(Nc1ccc(O)cc1)C(Cl)(Cl)Cl as the compound, how does the growth read?
A: 96.8% (inactive)

Q: Which growth does the source give for Cc1c(NS(=O)(=O)c2ccccc2)ccc([N+](=O)[O-])c1Cl here?
A: 35.3% (inactive)

Q: CCCCN1CCCC[C@@H]1C(=O)N[C@H](C(=O)N(C)[C@H](C[C@@H](OC(C)=O)c1nc(C(=O)NC2CCC(C(=O)OC)CC2)cs1)C(C)C)C(C)C (stereo partly specified) was tested. Which growth did it give?
A: 43.8% (inactive)

Q: With Cn1cc(-c2csc(-c3cn(CCCCN4CCCCC4)c4ccc(F)cc34)n2)c2cccnc21 as the compound, how does the growth read?
A: -68.4% (active)

Q: For CC1=C(CN)C2=C(C)C3(CC3)[C@@](C)(O)C(=O)C2=C1, which growth is on record?
A: 96.2% (inactive)

Q: CC(=O)O[C@H]1C(=O)[C@@]2(C)[C@H]([C@H](OC(=O)c3ccccc3)[C@]3(O)C[C@H](OC(=O)[C@H](OC(=O)OC[C@H]4COC(C)(C)O4)[C@@H](NC(=O)c4ccccc4)c4ccccc4)C(C)=C1C3(C)C)[C@]1(OC(C)=O)CO[C@@H]1C[C@@H]2O was tested. Which growth did it give?
A: 27.2% (inactive)

Q: With Cn1cc(-c2csc(-c3cn(CCN4CCOCC4)c4ccc(F)cc34)n2)c2cccnc21 as the compound, how does the growth read?
A: 53% (inactive)

Q: Brc1ccc2c(c1)c(-c1nc(-c3c[nH]c4ncccc34)cs1)cn2CCN1CCOCC1 was tested. Which growth did it give?
A: 88.5% (inactive)

Q: For COC(=O)[C@@H](C)C[C@H](Cc1ccccc1)NC(=O)c1csc([C@@H](C[C@H](C(C)C)N(C)C(=O)[C@@H](NC(=O)[C@H]2CCCCN2C)C2CCCCC2)OC(C)=O)n1, which growth is on record?
A: 56.9% (inactive)

Q: For CC(=O)OC1CCC2(C)C(CCC3C2CC(=O)C2(C)C3CC(Sc3ccc(N(CCCl)CCCl)cc3)C2C(C)=O)C1 (stereo unspecified), which growth is on record?
A: 139% (inactive)

Q: Which growth does the source give for COc1ccc(S(=O)(=O)N(Cc2ccc3c(c2)C=CC(C)(C)O3)c2ccccc2)cc1OC here?
A: 83.4% (inactive)

Q: Which growth does the source give for CC[C@H](C)[C@H](NC(=O)[C@H]1CCCCN1C)C(=O)N(C)[C@H](CC(=O)c1nc(C(=O)N[C@@H](Cc2ccccc2)C[C@H](C)C(=O)O)cs1)C(C)C here?
A: 67.1% (inactive)

Q: With COC(=O)[C@@H](C)C[C@H](Cc1ccccc1)NC(=O)c1csc([C@@H](C[C@H](C(C)C)N(C)C(=O)[C@@H](NC(=O)C23CC(NC(C)=O)(C2)C3)C2CC2)OC(C)=O)n1 as the compound, how does the growth read?
A: 56.4% (inactive)

Q: For O=C1CC2(CC3(Cl)C(Cl)=C(Cl)C2(Cl)C3(Cl)Cl)C(=O)O1 (stereo unspecified), which growth is on record?
A: 101% (inactive)

Q: Which growth does the source give for C[n+]1c(/C=C/c2ccc(N(CCCl)CCCl)cc2)sc2ccccc21 here?
A: 54% (inactive)

Q: For CC[C@H](C)[C@H](NC(=O)NC(C)(C)C)C(=O)N(C)[C@H](C[C@@H](OC(C)=O)c1nc(C(=O)N[C@@H](Cc2ccccc2)C[C@H](C)C(=O)OC)cs1)C(C)C, which growth is on record?
A: 48.8% (inactive)

Q: Which growth does the source give for CCCCCCCC[N+](C)(CCCCCCCC)CCCCCCCC here?
A: -91.7% (active)

Q: With CC(=O)O[C@H]1C(=O)[C@@]2(C)[C@H]([C@H](OC(=O)c3ccccc3)[C@]3(O)C[C@H](OC(=O)[C@H](OC(=O)OC[C@@H]4COC(C)(C)O4)[C@@H](NC(=O)c4ccccc4)c4ccccc4)C(C)=C1C3(C)C)[C@]1(OC(C)=O)CO[C@@H]1C[C@@H]2O as the compound, how does the growth read?
A: 28.9% (inactive)
